{"source": "the OligoGym collection"}
{"molecular_target": "ATG16L1", "test": "pooled miR-30 sensor sort-seq; sequence = guide strand", "details": "shRNA"}
{"sequence": "TTTGTCCACACTGACAACGTGC", "sensor-assay potency score (higher = more potent)": -0.838}
{"sequence": "TTTCTTGTGTAATTCAGTCAGT", "sensor-assay potency score (higher = more potent)": -0.093}
{"sequence": "TTTATGCAGACTTTGCTGCGTA", "sensor-assay potency score (higher = more potent)": -0.62}
{"sequence": "TTTCTTGTAGCTGATTGTCATT", "sensor-assay potency score (higher = more potent)": -1.43}
{"molecular_target": "ATHL1", "test": "pooled miR-30 sensor sort-seq; sequence = guide strand", "details": "shRNA"}
{"sequence": "TCGAGCTGTGACCTCCACGGTC", "sensor-assay potency score (higher = more potent)": -1.01}
{"sequence": "TAAATCTCCAGATTTTTCCTGC", "sensor-assay potency score (higher = more potent)": 0.146}
{"sequence": "TGGAACATCAGGATACTCGGGA", "sensor-assay potency score (higher = more potent)": -0.126}
{"sequence": "TACCTTGATCTTGTCAGCCACC", "sensor-assay potency score (higher = more potent)": -0.985}
{"sequence": "TCGAAATAGCTGCAGGTCCTGG", "sensor-assay potency score (higher = more potent)": -1.24}
{"sequence": "TTGGTGTACACAGAGTTGTTGA", "sensor-assay potency score (higher = more potent)": -0.594}
{"sequence": "TACACAGAGTTGTTGACCCCTG", "sensor-assay potency score (higher = more potent)": -0.218}
{"sequence": "TTTTTGGCAAAGCTGCACCTGA", "sensor-assay potency score (higher = more potent)": -0.809}
{"sequence": "TTGATCTTGTCAGCCACCGCCA", "sensor-assay potency score (higher = more potent)": -0.876}
{"sequence": "TCCACAGTGAGTGACTCGGTGG", "sensor-assay potency score (higher = more potent)": -1.15}
{"sequence": "TCAAAGGGTACCTTGATCTTGT", "sensor-assay potency score (higher = more potent)": 0.372}
{"molecular_target": "ATOX1", "test": "pooled miR-30 sensor sort-seq; sequence = guide strand", "details": "shRNA"}
{"sequence": "TAGGAAACAGTCTTTCCTGTTT", "sensor-assay potency score (higher = more potent)": -0.521}
{"sequence": "TTCTTCAGGGTTGCAAGCAGAG", "sensor-assay potency score (higher = more potent)": -0.987}
{"sequence": "TGTCATACTTAACTCCTCCAAG", "sensor-assay potency score (higher = more potent)": -0.838}
{"sequence": "ATACTTAACTCCTCCAAGCTTA", "sensor-assay potency score (higher = more potent)": -0.272}
{"sequence": "TTTTCTTCAGGGTTGCAAGCAG", "sensor-assay potency score (higher = more potent)": 0.404}
{"sequence": "TAACTCCTCCAAGCTTATTGAG", "sensor-assay potency score (higher = more potent)": -1.42}
{"sequence": "TTCAGGGTTGCAAGCAGAGTGT", "sensor-assay potency score (higher = more potent)": -1.04}
{"sequence": "TTTCCTGTTTTCTTCAGGGTTG", "sensor-assay potency score (higher = more potent)": -0.588}
{"sequence": "AACTCCTCCAAGCTTATTGAGG", "sensor-assay potency score (higher = more potent)": -1.32}
{"sequence": "AGTCTTTCCTGTTTTCTTCAGG", "sensor-assay potency score (higher = more potent)": -1.75}
{"sequence": "TTCAATGCAGACCTTCTTGTTG", "sensor-assay potency score (higher = more potent)": -0.466}
{"sequence": "TCAGATTCAATGCAGACCTTCT", "sensor-assay potency score (higher = more potent)": -0.2}
{"sequence": "AAGCAGAGTGTCCATGCTGTGC", "sensor-assay potency score (higher = more potent)": -1.19}
{"sequence": "TCAATGTCATACTTAACTCCTC", "sensor-assay potency score (higher = more potent)": -0.482}
{"sequence": "TTCCTGTTTTCTTCAGGGTTGC", "sensor-assay potency score (higher = more potent)": -0.392}
{"sequence": "ATGTCATACTTAACTCCTCCAA", "sensor-assay potency score (higher = more potent)": -0.956}
{"sequence": "TTCAGCACAGCCTCCACAGGTC", "sensor-assay potency score (higher = more potent)": -0.0676}
{"sequence": "TACTTAACTCCTCCAAGCTTAT", "sensor-assay potency score (higher = more potent)": -1.31}
{"sequence": "AATGCAGACCTTCTTGTTGGGC", "sensor-assay potency score (higher = more potent)": -0.556}
{"sequence": "TCAATGCAGACCTTCTTGTTGG", "sensor-assay potency score (higher = more potent)": -0.56}
{"sequence": "TTTCTTCAGGGTTGCAAGCAGA", "sensor-assay potency score (higher = more potent)": -1.16}
{"sequence": "TATTGAGGACCCGAGAGACAGC", "sensor-assay potency score (higher = more potent)": -1.44}
{"sequence": "TCCAAGCTTATTGAGGACCCGA", "sensor-assay potency score (higher = more potent)": -0.663}
{"sequence": "TTGTTGGGCAGGTCAATGTCAT", "sensor-assay potency score (higher = more potent)": -0.613}
